Compound activity deposited in PubChem by National Center for Advancing Translational Sciences (NCATS).
p53ts 39C tox = cytotoxicity in p53ts cells at nonpermissive temperature | H1299-p53A138V viability at 39C, ATP luminescence, 24 h | Potency, µM (highest dose often 46.1 µM), inactives show at the highest dose activity change, negative = cell killing, most hits filed as cytotoxic | 130,000 compounds, 1.5% hits; further: on the % scale 0 is the no-effect control and ±100 the full control effect; nearly all actives have a fitted effect of over 55% in size
p53ts 32C tox = kills p53ts cells at the permissive temperature; H1299-p53A138V at 32C, ATP luminescence viability, 24 h; Potency, µM (titrated, usually from 46.1 µM), inactives show at the top dose activity change, negative = cytotoxicity, actives largely listed as cytotoxic; 130,000 compounds, 0.93% hits; AID 924;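 further: 0% = DMSO and -100% = full killing by reference compound; nearly all actives have a fitted effect of over 55% in size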
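ATP-content luminescence (ATPlite) read-out after 24 h compound exposure at 32C in H1299-p53A138V cells (600/well). Tested up to 46 uM. Normalized to DMSO (0%) and 100 uM tamoxifen (100% killing); Hill-fit AC50.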
Peg3 imprint = inducers of genomic imprint erasure in mouse ES cells. mouse ES Peg3-LacZ reporter, beta-gal luminescence, 40 h. Potency, µM (series often up to 60.7 µM), inactives show at the top dose activity change, positive = activation, actives largely listed as activators. 110,000 compounds, 0.02% hits
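Readout: BetaGlo luminescence (5 min, room temp) for LacZ from the normally silent maternal Peg3 allele in female Peg3LacZ-Neo ES cells. Cells 300/well, 40 h, 37C, 5% CO2. Data normalized per plate to negative controls.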
Active calls of the source: *; [ ] = another dose, or the depositor's remark. An excerpt weighted towards active compounds, which were near 1.6% of everything screened. The call rests on the fitted dose curve; in most records, active means well fitted curve in the direction sought with a large enough effect; inconclusive means small, poorly fitted or top-dose-only effect, or another doubt; inactive means no such curve, though single readings can be large; an effect the other way counts as inactive or inconclusive. Potency means the concentration at half of the fitted maximal effect.

`O=C(O)C/C=C\CC(=O)O` gave p53ts 39C tox -11%[9.22 µM], p53ts 32C tox 0%[9.22 µM] and Peg3 imprint -18%[10.9 µM].
`Cc1cccc(Cn2ccn(Cc3ccc(Cl)cc3)c(=O)c2=O)c1` gave p53ts 39C tox 32µM*, p53ts 32C tox inconclusive and Peg3 imprint 8%[10.9 µM].
For CCc1ccc2nc(N3CCC(C(=O)NCCC(C)C)CC3)sc2c1 the results were p53ts 39C tox 16µM*, p53ts 32C tox inconclusive and Peg3 imprint -13%[10.9 µM].
`COC(=O)[C@@]1(Cc2ccc(OC)cc2)[C@H]2c3cc(C(=O)N(C)C)n(Cc4nc5ccccc5[nH]4)c3C[C@H]2CN1C(=O)c1ccccc1` gave p53ts 39C tox 17%, p53ts 32C tox 14% and Peg3 imprint -13%.
COc1cc2c(-c3cccc(Cl)c3)nc3c(c(C)nn3-c3ccccc3)c2cc1OC was read as p53ts 39C tox 12%, p53ts 32C tox 1% and Peg3 imprint -4%[10.9 µM].
For COc1ccc(-c2cc([C@H](O)[C@@H]3CCCCN3)c3ccccc3n2)cc1 the results were p53ts 39C tox -18%[9.22 µM] and p53ts 32C tox -2%[9.22 µM].
For O=C1c2ccc(O)c(O)c2C(=O)c2c(O)ccc(O)c21 the results were p53ts 39C tox 5µM*, p53ts 32C tox inconclusive and Peg3 imprint -18%.
CCCCN(CCCNC(=O)c1cc(Nc2cccc(SC)c2)nc2ccccc12)Cc1ccccc1 was read as p53ts 39C tox 4.5µM*, p53ts 32C tox -16% and Peg3 imprint -31%[10.9 µM].
Screening CCc1ccccc1NC(=O)Nc1ccc2c(c1)N(CC)C(=O)c1ccccc1S2 returned p53ts 39C tox 2%, p53ts 32C tox 1% and Peg3 imprint -4%[10.9 µM].
`COc1ccc(NC(=O)c2oc3ccccc3c2NC(=O)C23CC4CC(CC(C4)C2)C3)cc1` gave p53ts 39C tox -9%, p53ts 32C tox 11% and Peg3 imprint -8%[10.9 µM].
For Cc1cc(C(=O)CN2C(=O)c3ccccc3C2=O)c(C)n1Cc1cccs1 the results were p53ts 39C tox inconclusive, p53ts 32C tox inconclusive and Peg3 imprint -67%.
`Cc1nn(C(=O)COc2ccccc2Br)c(C)c1Sc1ccccc1` gave p53ts 39C tox -15%, p53ts 32C tox -9% and Peg3 imprint -12%[10.9 µM].
Screening COC(=O)C1=C(C)N(Cc2ccccc2)C2=C3C(=O)OCCC3[C@@](O)(C(=O)OC)C(=O)N2C1c1ccccc1 (some centres not stated) returned p53ts 39C tox -12%[9.22 µM] and p53ts 32C tox 6%[9.22 µM].
`COc1ccc(-c2cc(C(F)(F)F)nc(S(C)(=O)=O)n2)cc1` gave p53ts 39C tox 20µM*, p53ts 32C tox inconclusive and Peg3 imprint -12%[10.9 µM].
Screening CCCCn1c(NC(=O)c2ccccc2)c(C#N)c2nc3ccccc3nc21 returned p53ts 39C tox 6.3µM*, p53ts 32C tox inconclusive and Peg3 imprint -30%.
For CC(Oc1ccccc1F)C(=O)N1CCC(c2nc3ccccc3o2)CC1 (configuration not stated) the results were p53ts 39C tox 7%, p53ts 32C tox 3% and Peg3 imprint -6%[10.9 µM].
Screening N#CCC(=O)NCC1(c2ccccc2)CCCC1 returned p53ts 39C tox 15%, p53ts 32C tox 3% and Peg3 imprint inconclusive.
Screening CCN(c1ccccc1)c1ncnc2c1cnn2-c1ccc(OC)cc1 returned p53ts 39C tox 13µM*, p53ts 32C tox inconclusive and Peg3 imprint -5%[10.9 µM].
`CCC(=O)Nc1ccc2c(c1)nc1n2CCSC1` gave p53ts 39C tox 8%, p53ts 32C tox -11% and Peg3 imprint -6%.
N#Cc1c(N2CCCC2)nc(N)c2c(N)nc(N3CCCC3)cc12 was read as p53ts 39C tox 15%, p53ts 32C tox 13µM* and Peg3 imprint -14%.
Screening N#Cc1c[nH]n2c(NC3CCCCC3)c(-c3ccc(F)cc3)nc12 returned p53ts 39C tox -7%, p53ts 32C tox 3% and Peg3 imprint 8%[10.9 µM].
Screening Cc1ccc2nc(-c3cccc(NC(=O)c4ccc5c(c4)OCCO5)c3)oc2c1 returned p53ts 39C tox inconclusive, p53ts 32C tox inconclusive and Peg3 imprint -14%.
Screening O=c1nc2n(c3c1oc1ccccc13)Cc1ccccc1-2 returned p53ts 39C tox 14%, p53ts 32C tox 10% and Peg3 imprint -2%.
Cc1ccc(S(=O)(=O)N[C@@H](Cc2ccccc2)C(=O)CCl)cc1 was read as p53ts 39C tox 3.2µM*, p53ts 32C tox 6.3µM* and Peg3 imprint -32%.
CC(=O)c1c(C)[nH]c(C(=O)NCc2ccccn2)c1C was read as p53ts 39C tox -12%, p53ts 32C tox -19% and Peg3 imprint -13%.
C[N+](C)(C)CCC(=O)c1cccc2ccccc12 was read as p53ts 39C tox 16µM*, p53ts 32C tox 13µM* and Peg3 imprint -29%.
For COc1cc2c(cc1OC)C(=O)N(C)CC2 the results were p53ts 39C tox 0%, p53ts 32C tox 3% and Peg3 imprint -2%.
For COc1ccc(Cl)cc1NC(=O)c1cc2ccccn2n1 the results were p53ts 39C tox -4%, p53ts 32C tox -6% and Peg3 imprint -4%[10.9 µM].
CC(C)CC1NC(=O)C(CCCN)NC(=O)C(C(C)C)NC(=O)C2CCCN2C(=O)C(Cc2ccccc2)NC(=O)C(CC(C)C)NC(=O)C(CCCN)NC(=O)C(C(C)C)NC(=O)C2CCCN2C(=O)C(Cc2ccccc2)NC1=O (configuration not stated) was read as p53ts 39C tox 5µM*, p53ts 32C tox -10% and Peg3 imprint -30%.
For Cc1noc(C)c1-c1cncnc1N1CCN(C)CC1 the results were p53ts 39C tox -4%, p53ts 32C tox 6% and Peg3 imprint 5%.
`CC(C)c1ccc(C(=O)CC2(O)C(=O)N(CCc3ccccc3)c3ccc(Cl)cc32)cc1` (configuration not stated) gave p53ts 39C tox 16µM*, p53ts 32C tox inconclusive and Peg3 imprint -8%[10.9 µM].
`COc1ccc(NC(=O)CSc2nc(-c3ccccc3)[nH]c2-c2ccccc2)cc1OC` gave p53ts 39C tox inconclusive, p53ts 32C tox 7% and Peg3 imprint -10%[10.9 µM].
c1ccc2c(NC3CC3)nc(-c3ccoc3)nc2c1 was read as p53ts 39C tox -2%, p53ts 32C tox 13% and Peg3 imprint -12%.
For CCN(CC)CCCNC(=O)c1nn(C)c2c1CSc1ccccc1-2 the results were p53ts 39C tox 20µM*, p53ts 32C tox inconclusive and Peg3 imprint 8%[10.9 µM].
`Cc1ccc(NC(=O)Nc2nnc(SCC(=O)N3CCCCC3)s2)cc1` gave p53ts 39C tox inconclusive, p53ts 32C tox 1% and Peg3 imprint -1%[10.9 µM].
Cc1csc(=NC(=O)c2ccccc2)n1C was read as p53ts 39C tox -21% and p53ts 32C tox -25%.
For Cc1ccc(Cl)cc1N1CCN(C(=O)C2CCCN(Cc3nc(-c4cccc(Cl)c4)oc3C)C2)CC1 (configuration not stated) the results were p53ts 39C tox inconclusive, p53ts 32C tox -15% and Peg3 imprint -10%[10.9 µM].
